The other results are listed elsewhere or left out. A number with no mark means an inactive call. The source made the active and inactive calls.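 Rule for the calls: active = superoxide signal below 65% of the plate average of sample wells; inactive = the rest.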

The nature of this assay: superoxide lowering in aged yeast cells, confirmation, cherry picked compounds (AID 434994).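 Note: cells aged with compound for 7 days at 30 degrees C before staining; 100% equals mean DHE fluorescence of all compound wells on the plate.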 The following applies: S. cerevisiae aging, superoxide DHE fluorescence; at 10 µM; hits give low values.
Consider `Cc1ccc(-c2nnc(Nc3ccc(C(=O)N(C)C)cc3)c3ccccc23)cc1S(N)(=O)=O`, for which the superoxide response (% of plate) was 107%.
As to `COc1ccc(C)cc1S(=O)(=O)Nc1cccc(Cl)c1Cl`, the superoxide response (% of plate) is 96.3%.
For the molecule `COc1cccc(NC(=O)NCCN2CCCCC2)c1`, the superoxide response (% of plate) was 101%.
To `CN1CCN(c2cc3c(cc2F)c(=O)c(C(=O)O)cn3CCF)CC1` belongs 116%.
On to `CC(=O)C[C@@H](O)CC(=O)[C@H]1OC(=O)CCCCCCc2ccccc21`, for which the superoxide response (% of plate) was 103%.
To `CCN(CC)c1ccc(NC(=O)CN2CCN(c3ccccn3)CC2)cc1` belongs 101%; to `CC(=O)c1ccc2c(c1)c1ccccc1n2CC(C)C`, 107%; to `Cc1cc2oc(C(=O)Nc3c(C)n(C)n(-c4ccccc4)c3=O)c(C)c2cc1Cl`, 93.5%.
With `O=C(CN1CCN(c2ccccn2)CC1)Nc1ccc(Br)cc1`, the superoxide response (% of plate) is 111%.
To `O=C(Nc1ccc(Br)cn1)c1ccc([N+](=O)[O-])cc1Cl` belongs 96.2%; to `Cc1cc(=O)n2[nH]c(-c3cccc(Cl)c3)cc2n1`, 98.1%; to `CCn1c2ccccc2c2cc(CC(N)=O)ccc21`, 111%.
To `CC(=O)NC1=NN(C(C)=O)C(C)(CCS(=O)(=O)c2ccc(Cl)c(Cl)c2)S1` (configuration not stated) belongs 101%; to `O=C(O)C1CCCN1S(=O)(=O)c1ccc(Br)cc1` (configuration not stated), 105%.
To `Cc1ccc(-c2nc(CS(=O)CC(=O)N3CCN(c4ncccn4)CC3)c(C)o2)cc1` (configuration not stated) belongs 92.5%.
For `Cn1c(Nc2ccccc2)cc(=O)n(C)c1=O`, the superoxide response (% of plate) was 100%.
With `O=C(O)c1ccc(F)c(S(=O)(=O)Nc2ccccc2)c1`, the superoxide response (% of plate) was 101%.
As for `CCN(CC)C(=O)CSc1nnc(-c2cccc(OC)c2)o1`, the superoxide response (% of plate) was 113%.
For `COC(=O)CNC(=O)c1ccc(OC2CCN(C(=O)C3CC3)CC2)cc1`, the superoxide response (% of plate) was 103%.
To `Cc1ccc(-c2nn(C(C)(C)C)c3ncnc(N)c23)cc1` belongs 42.9% (active); to `COc1cc(-c2nnn(CC(=O)NCc3ccccc3)n2)cc(OC)c1OC`, 100%.
To `CSc1ncc(Cl)c(C(=O)Nc2cc(C)ccc2C)n1` belongs 95.3%.

Values taken from PubChem BioAssay AID434994 (NMMLSC, 2010).
